High-throughput results from PubChem.
An excerpt weighted towards active compounds, which were near 19% of everything screened.
HT1080-NT tox: kills 2HG-producing HT-1080-NT fibrosarcoma cells; Potency, µM (series often up to 46.1 µM), for inactives: at the top dose activity, negative = less viability, most hits filed as cytotoxic; HT-1080-NT fibrosarcoma viability, CellTiter-Glo ATP luminescence, 48 h; 360,000 compounds, 1.6% hits;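 also: NT is the 2HG producing partner of a matched IDH1 knockdown line; potency is read from the fitted curve at half-maximal effect; 0% = DMSO-treated cells and -100% = media-only wells without cells; nearly all actives have a fitted effect of over 55% in size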
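HT-1080-NT fibrosarcoma cells (2HG-overproducing), 750 cells/well in RPMI with 5% FBS, dosed after 2 h and incubated 48 h at 37C. CellTiter-Glo luminescence normalized to DMSO and no-cell wells; concentration-response curves fitted and classed.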
TDP1 cell CPT: growth inhibition of DT40 Tdp1-/-;hTDP1 cells with camptothecin (screen for TDP1 inhibitors); chicken DT40 Tdp1-/-;hTDP1 cells + 20 nM CPT, ATP luminescence, 48 h; Potency, µM (highest dose often 46.2 µM), without a hit: top-dose activity change, negative = growth inhibition, actives largely listed as inhibitors; 420,000 compounds, 12% hits; also: potency is read from the fitted curve at half-maximal effect; nearly all actives have a fitted effect of over 55% in size
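Cell growth measured by CellTiter-Glo luminescence after a minimum 48 h, 37 C compound exposure with 20 nM CPT in Tdp1-knockout DT40 cells stably expressing hTDP1, seeded 400/well; qHTS titration format.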
HT1080 IDH1KD tx: kills HT-1080 cells with IDH1 knockdown; HT-1080 IDH1 knockdown viability, ATP luminescence, 48 h; Potency, µM (top dose mostly 46.1 µM), inactives show at the top dose activity, negative = toxicity, hits mostly cytotoxic; 360,000 compounds, 2% hits;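 also: potency is read from the fitted curve at half-maximal effect; 0% = DMSO wells and -100% = cell-free medium wells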
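Cytotoxicity counter-line: IDH1KD HT-1080, 48 h, CellTiter-Glo. Curves classed by r2, magnitude and activity.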
TDP1 cell noCPT: qHTS for Inhibitors of human tyrosyl-DNA phosphodiesterase 1 (TDP1): qHTS in cells in absence of CPT. Potency, µM (titrated, usually from 46.2 µM), inactives show top-dose activity change, negative = growth inhibition, actives largely listed as inhibitors. 420,000 compounds, 15% hits. DT40 Tdp1-/- hTDP1 cells, no CPT, ATP luminescence, 48 h; also: potency is read from the fitted curve at half-maximal effect; nearly all actives have a fitted effect of over 55% in size
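Cells were dispensed at 400 per well, compounds added by pin tool, plates incubated ≥48 hr at 37 °C, then CellTiter-Glo added for 30 min at room temperature before luminescence reading. Line: DT40 Tdp1-/- complemented with hTDP1; camptothecin omitted.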
IL-1B inflam inh: inflammasome signaling inhibition, IL-1 beta readout. THP-1 LPS/ATP IL-1B secretion, AlphaLISA, 16 h; active compounds read low. activity change, % at 57.5 µM. 360,000 compounds, 4.7% hits. AID 743279; in the data active = activity change below about -50%; inconclusive = mostly about -30% to -49%
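THP-1 cells pretreated 1 hr with compounds (up to 57.5 uM final), then stimulated with LPS (250 ng/mL final) plus ATP (1.25 mM final); secreted IL-1B measured by AlphaLISA after 16 hr, decreased signal indicating inhibition.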
* hit, by the source's call; ? = inconclusive; · = not tested or not shown; ! = a repeat was not active; [ ] = another dose, or the depositor's remark. Unless noted, calls follow the shape of the dose curve; as a rule, active = well fitted curve in the direction sought with a large enough effect; inconclusive = small, poorly fitted or top-dose-only effect, or another doubt; inactive = no such curve, though single readings can be large; an effect the other way counts as inactive or inconclusive. Unless noted, % is scaled to controls: 0 for no effect and ±100 for the full control effect.

SMILES | HT1080-NT tox | TDP1 cell CPT | HT1080 IDH1KD tx | TDP1 cell noCPT | IL-1B inflam inh
CC(C)(C)c1ccc(C(=O)NC(=O)COC(=O)c2ccc(Br)o2)cc1 | 8% | ? | 0% | ? | -5
CCC(C)NC(=O)c1cn(CC)c2ccc(S(=O)(=O)N3CCc4ccccc4C3)cc2c1=O (stereo unspecified) | · | 21µM* | · | ? | ·
CSc1ccc(CCNC(=O)c2ccc3c(c2)nc2n3CCC(C)C2)cc1 (stereo unspecified) | · | 21µM* | · | 13µM* | ·
CC(C)c1cccc(C(C)C)c1NC(=O)c1ccc(-c2cc(Cl)ccc2Cl)o1 | 13% | -18% | 16% | ? | 0
COc1ccc(CNCCCC(=O)Nc2c(Cl)ccc(C)c2Cl)cc1OC | -1% | ? | -5% | ? | -9
COc1ccccc1NC(=O)Cn1c(=O)c(CNc2ccccc2)cc2cc(OC)c(OC)cc21 | · | 5.2µM* | · | 6.5µM* | ·
O=C(CSc1nc2ccccc2[nH]1)N1CCN(c2ccc(F)cc2)CC1 | -1% | ? | -3% | ? | -12
CCOC(=O)c1[nH]c(C)c(C(=O)N2CCN(c3ccccc3)CC2)c1C | 3% | -19% | -25% | ? | 0
O=C(CN(c1ccccc1Cl)S(=O)(=O)c1ccccc1)NCc1ccccc1 | -3% | ? | 3% | -9% | -10
O=C(CC[C@H]1O[C@@H](n2cnc3c(NC(=O)c4ccccc4)ncnc32)[C@H](O)[C@@H]1O)NCc1ccc2c(c1)OCO2 | 29% | 10% | 3% | 8% | 1
OCCNc1nc(Nc2ccc(O)cc2)nc2ccccc12 | 13% | ? | 5% | ? | ·
Clc1ccccc1-c1cccc2nccn12 | -2% | ? | -20% | ? | -15
CCOC(=O)C1(Cc2ccc(OC)cc2)CCN(C(=O)C2=CCCC2)CC1 | 3% | ? | -15% | 18µM* | 40
COc1c(N2CCN(C(=S)NC3CC4CCC3C4)C(C)C2)c(F)cc2c(=O)c(C(=O)O)cn(C3CC3)c12 (stereo unspecified) | 7% | 23µM* | 16% | 23µM* | -12
C=CCNC(=S)/N=c1/ccccn1CC | 18% | -28% | 14% | ? | 1
C[C@]12CCC(=O)C=C1CC[C@@H]1[C@@H]2[C@@H](O)C[C@@]2(C)[C@H]1CC[C@]2(O)C(=O)CO | 25% | -20% | ? | ? | -58*!
Cc1cc2c(cc(C(=O)NCc3cccnc3)n2Cc2ccc(Cl)cc2)o1 | 3% | -29% | -30% | -4% | -3
CC(=O)N/C(=C\c1ccccc1)C(=O)OCC(=O)NC1CCS(=O)(=O)C1 (stereo unspecified) | 11% | -1% | 0% | ? | 19
O=C(O)/C=C/c1ccc2ccccc2c1 | · | 2% | · | -2% | ·
Cc1csc(NC(=O)CSc2nnc(NC(=O)NC(C)(C)C)s2)n1 | 5% | ? | 4% | ? | 32
COc1cc2c(=O)[nH]c3cc([N+](=O)[O-])ccc3c2cc1[N+](=O)[O-] | 3% | 8.2µM* | 2% | 6.5µM* | 5
O=C(/C=C/c1ccc(-c2ccccc2)o1)c1ccccc1 | 2% | ? | -3% | ? | -99*
COc1ccc(S(=O)(=O)N2CCN(CC(=O)c3[nH]c(C)c(C(C)=O)c3C)CC2)cc1OC | 0% | -5% | -3% | ? | 0
O=C(CCc1nnc2n(Cc3ccc(F)cc3)c(=O)c3ccccc3n12)NCCN1CCOCC1 | -3% | -30% | -3% | -7% | -14
COc1ccccc1N(CC(=O)N1CCN(Cc2ccccc2)CC1)S(=O)(=O)c1ccccc1 | 6% | 23µM* | 0% | 16µM* | 0
SMILES | HT1080-NT tox | TDP1 cell CPT | HT1080 IDH1KD tx | TDP1 cell noCPT | IL-1B inflam inh
CCOC(=O)C1(Cc2ccc(Cl)cc2)CCN(C(=O)CCc2cnccn2)CC1 | 5% | -13% | 11% | -29% | 20
O=C(O)CCCNC(=O)Cc1ccccc1 | 12% | 7% | 11% | 3% | 8
COc1ccc(Nc2cc(C)c3ccccc3n2)cc1 | -16% | -29% | -9% | ? | -97*
COc1ccccc1NC(=O)c1cc2ccccc2o/c1=N\O | -1% | 21µM* | 0% | 21µM* | -18
COc1ccc2[nH]c(=O)c(CN(C(=O)NC3CCCCC3)C3CCCCC3)cc2c1 | -7% | 21µM* | 1% | 21µM* | 2
COc1ccc(Oc2ncc3nc(-c4ccc(OC)cc4)c(=O)n(CCC#N)c3n2)cc1 | · | 11% | · | -8% | ·
CCC1(C2CCN(Cc3ccc(C)s3)CC2)NC(=O)N(CC2COc3ccccc3O2)C1=O (stereo unspecified) | · | ? | · | 21µM* | ·
CN(C)c1ccc(/C=C/c2cc3ccccc3c[n+]2C)cc1 | · | 0.089µM* | · | 0.1µM* | ·
CCCCNC(=O)CSc1nc2ccc(Nc3nc(N4CCOCC4)nc(N4CCOCC4)n3)cc2s1 | -14% | 18µM* | -28% | 9.2µM* | -17
CC1CCCN(C2=C(NS(=O)(=O)c3ccc(Br)cc3)C(=O)c3ccccc3C2=O)C1 (stereo unspecified) | -3% | ? | 0% | 12µM* | -9
Cc1cccc(Cc2c(C)nc3nc(SCC(=O)NC4CCCCC4)nn3c2C)c1 | · | -29% | · | -4% | ·
CC(=O)N1CCc2cc(S(=O)(=O)NC3CCCc4ccccc43)ccc21 (stereo unspecified) | -16% | 13µM* | -29% | 14µM* | 20
Cc1cc2c(cc1C)C(c1cc(Br)ccc1F)CC(=O)N2 (stereo unspecified) | ? | ? | ? | 16µM* | 2
COCc1cc(=O)[nH]c2c1c(-c1ccccc1)nn2C | 11% | 1% | 1% | -4% | 8
CCCS(=O)(=O)c1c(S(=O)(=O)CCC)c2c(C)cccn2c1C(=O)N/N=C/c1cc(O)cc(O)c1 | ? | 0.82µM* | 7.3µM* | 15µM* | 81
CC(=O)Nc1ccccc1-c1nc(CNC(=O)c2cccc(-n3cccn3)c2)c(C)o1 | · | 10%[9.04 µM] | · | -3% | ·
Cc1nc(Nc2ccc(Cl)cc2)cc(-c2ccccc2)n1 | · | 23µM* | · | -103% | ·
Cn1nc(-c2ccccc2)c(-c2nc(-c3cccc(Cl)c3)no2)c1Cl | 9% | ? | 19% | ? | -11
O=C1NC2=C(C(=O)CCC2)C(c2ccccc2)N1 (stereo unspecified) | -3% | -3% | 6% | -23% | -7
COc1ccc2[nH]c(=O)c(-c3nnn(-c4ccc(Cl)nc4)n3)cc2c1 | 1% | 12µM* | 2% | ? | 14
CC(C)C(NC(=O)c1c(F)cccc1F)C(=O)N1CCN(c2ncccn2)CC1 (stereo unspecified) | 9% | -2% | 11% | -19% | -11
S=C(NN=C1CCCCCC1)Nc1ccc(Cl)cc1 | ? | 29µM* | 10%[9.24 µM] | 29µM* | 1
CCCc1nc2ccc(C(=O)OC)cn2c1Cc1ccccc1C(F)(F)F | ? | ? | ? | 16µM* | 15
